Reference: PubChem BioAssay
Active and inactive are the calls of the source.

Key:
Albumin (Bos taurus) = Albumin (Bos taurus) (UniProt P02769); assay: bovine serum albumin binders on microarray, profiling panel, artefact control for SMM control protein annotation, biochemical, small-molecule microarray, Alexa647 label, 635/667 nm fluorescence (AID 1118); settings: BSA-A647 binding, fluorescence 635 nm, higher = more signal;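 note: score merges 667 nm emission intensity and signal-to-noise per printed compound spot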
Chain of Albumin (Bos taurus) (P02769 whole entry, looked up): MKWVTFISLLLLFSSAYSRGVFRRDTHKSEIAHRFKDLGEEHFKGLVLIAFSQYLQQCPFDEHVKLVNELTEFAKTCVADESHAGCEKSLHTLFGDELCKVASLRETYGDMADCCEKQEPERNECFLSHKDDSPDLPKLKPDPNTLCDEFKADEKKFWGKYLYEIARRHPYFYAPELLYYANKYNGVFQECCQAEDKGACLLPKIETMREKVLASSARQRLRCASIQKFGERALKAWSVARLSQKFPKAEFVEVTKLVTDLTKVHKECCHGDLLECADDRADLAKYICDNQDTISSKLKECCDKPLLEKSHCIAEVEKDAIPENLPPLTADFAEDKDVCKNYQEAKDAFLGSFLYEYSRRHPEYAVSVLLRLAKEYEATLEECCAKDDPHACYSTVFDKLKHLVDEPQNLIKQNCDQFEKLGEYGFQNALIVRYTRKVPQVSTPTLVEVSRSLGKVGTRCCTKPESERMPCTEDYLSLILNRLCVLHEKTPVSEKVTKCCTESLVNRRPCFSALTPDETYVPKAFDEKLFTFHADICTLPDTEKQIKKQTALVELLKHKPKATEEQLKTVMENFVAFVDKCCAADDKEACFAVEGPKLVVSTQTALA

[1] = small-molecule microarray binders of probe aXIP, primary screen, biochemical, NeuroSMM set, 635/667 nm fluorescence (AID 1119); settings: higher = more signal, called active from +8 up or from −8 down;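 note: probe is the protein aXip251-270 applied at 1 µg/mL to compound-printed slides; binding of probe to printed compounds measured as 667 nm fluorescence plus signal to noise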
[2] = small-molecule binders of probe aNOTCH3, primary screen, biochemical, small-molecule microarray, 635/667 nm fluorescence (AID 1120); settings: higher = more signal;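 note: probe is a biotin-tagged antibody raised against NOTCH3 rather than NOTCH3 protein; score merges spot fluorescence near 667 nm with spot signal to noise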
[3] = small-molecule binders of probe aNOTCH2, primary screen, biochemical, small-molecule microarray, 635/667 nm fluorescence (AID 1121); settings: higher = more signal;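 note: score merges feature fluorescence read at 667 nm with its signal to noise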
[4] = biological target: Carbonic anhydrase 2 (Homo sapiens) (UniProt P00918); assay: CAII small-molecule binders, profiling panel, biochemical, small-molecule microarray, Alexa647-labelled CAII (AID 1122); settings: CAII-A647 binding fluorescence, higher = more signal
[5] = COS7 lysate on small-molecule microarray, probe aHis, 635 nm (AID 1123); settings: COS7 cell lysate, fluorescence, higher = more signal;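 note: z-score combines 667nm fluorescence intensity with signal-to-noise per printed compound spot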
[6] = compound binding in COS7 lysate, probe aLAP1, primary screen, cell lysate, small-molecule microarray (AID 1124); settings: probe aLAP1, fluorescence, higher = more signal;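 note: lysate comes from COS7 cells expressing LAP1 and is applied at 0.3 µg/mL; score merges spot fluorescence near 667 nm with signal-to-noise over triplicate slides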
Sam68 (KHDRBS1) = assay: Sam68 small-molecule binders, primary screen, biochemical, small-molecule microarray, 635 nm fluorescence (AID 1125); settings: small-molecule microarray binding, higher = more signal;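 note: score merges 667 nm channel intensity with signal to noise over triplicate slides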
[7] = system: Chordin-like protein 2 (CHRDL2); assay: CHRDL2 small-molecule binders, primary screen, biochemical, small-molecule microarray, 635 nm fluorescence (AID 1126); settings: small-molecule microarray binding, fluorescence 635 nm; higher = more signal;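 note: printed compound slides probed with Chrdl2 protein at 4 µg/mL for 1 h at 4 C; score merges 667 nm emission intensity with signal to noise over three replicate slides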
[8] = biological target: Concanavalin-A (Canavalia ensiformis) (UniProt P02866); assay: ConA small-molecule binders, primary screen, artefact control for SMM control protein annotation, biochemical, small-molecule microarray, Alexa647 label, 635 nm (AID 1127); settings: ConA-A647 binding fluorescence, higher = more signal;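 note: z combines 667 nm emission intensity with signal-to-noise across three replicate slides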
Chain of Concanavalin-A (Canavalia ensiformis) (P02866 whole entry, looked up): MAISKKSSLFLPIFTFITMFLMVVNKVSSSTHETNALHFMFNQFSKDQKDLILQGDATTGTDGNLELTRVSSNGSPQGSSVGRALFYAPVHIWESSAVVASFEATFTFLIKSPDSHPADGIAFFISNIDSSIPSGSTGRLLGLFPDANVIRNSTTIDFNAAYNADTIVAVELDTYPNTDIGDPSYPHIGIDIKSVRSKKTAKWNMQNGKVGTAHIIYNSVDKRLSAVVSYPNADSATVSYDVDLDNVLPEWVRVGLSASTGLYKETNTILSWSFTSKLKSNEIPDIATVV

[9] = anti-His antibody binders, primary screen, artefact control for SMM control protein annotation, biochemical, small-molecule microarray, 635 nm fluorescence (AID 1128); settings: anti-His Alexa647 antibody binding, higher = more signal;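 note: score merges feature fluorescence with signal-to-noise for each printed compound spot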
[10] = system: Human papillomavirus type 1a E7 protein (residues 1-88); assay: HPV1a E7 small-molecule binders, primary screen, biochemical, small-molecule microarray, residues 1-88, 635 nm (AID 1129); settings: small-molecule microarray binding, fluorescence 635 nm; higher = more signal
[11] = biological target: Focal adhesion kinase 1 (Homo sapiens) (UniProt Q05397); assay: small-molecule microarray binders of FAK, primary screen, biochemical, 635/667 nm fluorescence, BSA, DTT (AID 1130); settings: PTK2 binding, 635 nm fluorescence, higher = more signal;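 note: composite of spot emission at 667 nm and signal to noise over triplicate slides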
Chain of Focal adhesion kinase 1 (Homo sapiens) (Q05397 whole entry, looked up): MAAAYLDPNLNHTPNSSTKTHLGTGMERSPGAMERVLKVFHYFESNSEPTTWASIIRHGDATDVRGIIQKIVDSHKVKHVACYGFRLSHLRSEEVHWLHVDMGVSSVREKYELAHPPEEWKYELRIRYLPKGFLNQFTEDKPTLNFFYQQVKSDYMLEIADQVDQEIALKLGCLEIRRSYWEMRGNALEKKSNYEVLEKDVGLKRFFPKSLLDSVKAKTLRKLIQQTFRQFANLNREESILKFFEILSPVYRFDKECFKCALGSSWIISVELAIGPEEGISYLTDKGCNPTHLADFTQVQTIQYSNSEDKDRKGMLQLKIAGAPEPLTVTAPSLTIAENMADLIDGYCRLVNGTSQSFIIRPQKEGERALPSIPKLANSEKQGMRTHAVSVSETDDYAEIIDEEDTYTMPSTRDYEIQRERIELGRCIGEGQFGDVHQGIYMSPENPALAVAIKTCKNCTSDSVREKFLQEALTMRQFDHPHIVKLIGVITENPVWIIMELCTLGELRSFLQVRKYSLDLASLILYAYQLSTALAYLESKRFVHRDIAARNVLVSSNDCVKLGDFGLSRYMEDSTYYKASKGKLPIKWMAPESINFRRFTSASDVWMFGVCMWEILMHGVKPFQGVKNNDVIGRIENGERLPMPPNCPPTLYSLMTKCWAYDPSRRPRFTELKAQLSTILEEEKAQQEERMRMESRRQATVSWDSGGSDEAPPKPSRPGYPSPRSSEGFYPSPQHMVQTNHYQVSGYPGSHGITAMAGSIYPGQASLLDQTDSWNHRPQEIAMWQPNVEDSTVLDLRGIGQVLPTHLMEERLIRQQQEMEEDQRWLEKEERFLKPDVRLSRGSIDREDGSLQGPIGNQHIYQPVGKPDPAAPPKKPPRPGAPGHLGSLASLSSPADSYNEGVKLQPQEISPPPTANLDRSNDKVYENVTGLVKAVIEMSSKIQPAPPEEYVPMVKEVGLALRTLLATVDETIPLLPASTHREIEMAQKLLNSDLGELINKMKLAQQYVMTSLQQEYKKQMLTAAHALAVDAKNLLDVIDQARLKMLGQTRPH

[12] = system: Fibrinogen (Alexa647-labelled); assay: fibrinogen binders on compound microarrays, profiling panel, artefact control for SMM control-protein annotation, biochemical, small-molecule microarray, 635/667 nm fluorescence (AID 1131); settings: fibrinogen-A647 binding fluorescence, higher = more signal;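 note: z-score merges 667 nm fluorescence with per-spot signal-to-noise over triplicate slides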
[13] = biological target: Follistatin (Homo sapiens) (UniProt P19883); assay: follistatin binders on small-molecule microarrays, primary screen, biochemical, small-molecule microarray, 635/667 nm fluorescence (AID 1132); settings: FST binding, 635 nm fluorescence, higher = more signal
Chain of Follistatin (Homo sapiens) (P19883 whole entry, looked up): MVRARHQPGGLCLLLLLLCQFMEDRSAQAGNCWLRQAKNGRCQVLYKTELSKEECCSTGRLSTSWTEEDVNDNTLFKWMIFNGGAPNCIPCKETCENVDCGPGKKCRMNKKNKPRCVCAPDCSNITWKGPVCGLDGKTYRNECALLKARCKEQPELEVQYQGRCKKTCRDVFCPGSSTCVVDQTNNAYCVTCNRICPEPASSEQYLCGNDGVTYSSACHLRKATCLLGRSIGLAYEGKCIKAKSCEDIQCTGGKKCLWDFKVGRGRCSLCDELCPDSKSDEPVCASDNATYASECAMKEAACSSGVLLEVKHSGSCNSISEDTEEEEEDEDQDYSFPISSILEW

[14] = biological target: Fibroblast growth factor 2 (Homo sapiens) (UniProt P09038); assay: FGF2 binders on small-molecule microarrays, primary screen, biochemical, small-molecule microarray, 635/667 nm fluorescence (AID 1133); settings: small-molecule microarray binding, FGF2, fluorescence 635/667; higher = more signal
Chain of Fibroblast growth factor 2 (Homo sapiens) (P09038 whole entry, looked up): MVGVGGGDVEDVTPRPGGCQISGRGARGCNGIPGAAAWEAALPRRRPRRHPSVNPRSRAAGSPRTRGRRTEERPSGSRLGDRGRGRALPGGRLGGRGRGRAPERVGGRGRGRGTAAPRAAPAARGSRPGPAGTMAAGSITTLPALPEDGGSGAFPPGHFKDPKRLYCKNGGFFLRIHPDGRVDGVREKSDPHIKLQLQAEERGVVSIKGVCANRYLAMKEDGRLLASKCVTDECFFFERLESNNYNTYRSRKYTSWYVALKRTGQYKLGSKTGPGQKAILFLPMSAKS

[15] = mitochondrial membrane potential change in A549 cells, profiling panel, cell-based, JC-1 fluorescence, basal, 24 h, 100 nL (AID 1138); settings: higher = more signal;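 note: A549 lung adenocarcinoma cells under basal conditions with no added stimulus; test concentration not given here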
Lefty1 = Lefty1 binders on small-molecule microarrays, primary screen, biochemical, small-molecule microarray, 635/667 nm fluorescence (AID 1139); settings: small-molecule microarray binding, fluorescence 635/667; higher = more signal
[16] = system: wheat germ agglutinin (Triticum aestivum), Alexa647-labelled; assay: wheat germ agglutinin binders on compound microarrays, profiling panel, artefact control for SMM control-protein annotation, biochemical, small-molecule microarray, 635/667 nm fluorescence (AID 1140); settings: WGA-A647 binding, 635 nm fluorescence, higher = more signal;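 note: score merges 667 nm feature emission with signal to noise over triplicate slides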
[17] = biological target: Luciferin 4-monooxygenase (Photinus pyralis) (UniProt P08659); assay: firefly luciferase enzyme inhibitors, primary screen, biochemical, luminescence, purified enzyme, 2006 set (AID 1141); settings: SteadyGlo luminescence, 30 min, higher = more signal, called active from +8 up or from −8 down;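 note: cell-free assay with purified firefly luciferase at 100 ng per well in PBS; test concentration not given here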
Chain of Luciferin 4-monooxygenase (Photinus pyralis) (P08659 whole entry, looked up): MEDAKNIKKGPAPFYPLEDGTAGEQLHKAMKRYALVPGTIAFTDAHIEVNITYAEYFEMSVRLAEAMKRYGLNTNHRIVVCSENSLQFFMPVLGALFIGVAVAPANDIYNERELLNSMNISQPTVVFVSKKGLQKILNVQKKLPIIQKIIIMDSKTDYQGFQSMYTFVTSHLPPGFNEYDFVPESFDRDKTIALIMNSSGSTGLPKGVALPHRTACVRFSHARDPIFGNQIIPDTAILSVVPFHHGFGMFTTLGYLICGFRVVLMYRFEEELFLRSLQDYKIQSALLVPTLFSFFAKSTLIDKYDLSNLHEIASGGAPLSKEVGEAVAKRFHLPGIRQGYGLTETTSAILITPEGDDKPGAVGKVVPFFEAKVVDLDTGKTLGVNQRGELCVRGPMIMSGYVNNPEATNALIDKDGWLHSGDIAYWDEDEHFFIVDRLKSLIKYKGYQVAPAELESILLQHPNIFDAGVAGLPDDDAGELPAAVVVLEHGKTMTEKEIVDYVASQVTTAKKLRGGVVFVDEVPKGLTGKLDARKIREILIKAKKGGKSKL

Structure (SMILES) | composite z-score (Albumin (Bos taurus)) | composite Z-score [1] | composite z-score [2] | composite z-score [3] | composite z-score [4] | composite z-score [5] | composite z-score [6] | composite z-score (Sam68 (KHDRBS1)) | composite z-score [7] | composite z-score [8] | composite z-score [9] | composite z-score [10] | composite z-score [11] | composite z-score [12] | composite z-score [13] | composite z-score [14] | z-score [15] | composite z-score (Lefty1) | composite z-score [16] | z-score [17]
CCOC(=O)[C@H](Cc1ccccc1)NC(=O)CCC1CC(OC(=O)NCc2cccc3ccccc23)CC2(CCCC(COC(=O)NCc3ccc4c(c3)OCO4)O2)O1 (stereo not given in full) | 0.85 | 0.464 (inactive) | 0.0824 | -0.148 | 0.509 | 0.831 | 0.404 | 0.477 | -0.054 | 0.0672 | 0.209 | 0.397 | 0.338 | 0.508 | 0.222 | 0.982 | 0.4 | 0.659 | -0.074 | -0.323 (inactive)
COCCNC(=O)OCC1CCCC2(CC(OC(=O)NCc3cccc4ccccc34)CC(CCC(=O)N[C@@H](C)C(=O)OC)O2)O1 (stereo not given in full) | 0.0307 | 0.59 (inactive) | -0.0362 | -0.14 | 0.262 | 1.12 | -0.107 | 1.3 | 0.665 | 1.03 | 0.522 | 1.13 | -0.208 | 0.912 | 0.728 | 1.04 | 0.609 | 0.42 | 0.598 | 0.396 (inactive)
O=C1C[C@H](c2ccccc2)[C@H](c2ccc(Br)cc2)O1 | 0.275 | 0.372 (inactive) | -0.182 | -0.117 | -0.202 | -0.652 | -1.07 | -0.179 | 0.143 | -0.394 | 0.443 | -0.374 | 0.718 | -0.233 | -0.126 | -0.0946 | -0.421 | 0.0985 | -0.236 | -1.8 (inactive)
COC(=O)[C@@H]1CC[C@H](C)[C@@H](c2ccc(Br)cc2)N1C(=O)C(F)(F)F | -0.591 | -0.225 (inactive) | -0.232 | -0.1 | -0.292 | 0.23 | 0.0015 | -0.412 | -0.183 | -0.317 | -0.0497 | -1.42 | -0.0957 | -0.0695 | -0.202 | -0.0514 | 0.0789 | -0.125 | -0.321 | -0.1 (inactive)
COc1ccc(O[C@H]2C=C[C@@H](c3ccccc3)O[C@@H]2CON=C(C)CCN2CCCc3nc(C)c(C)cc32)cc1 | 0.118 | 0.528 (inactive) | 0.0225 | -0.048 | 0.437 | 0.896 | 0.271 | 1.05 | 0.369 | 0.946 | 1.5 | 0.957 | 0.0143 | 0.328 | 0.651 | 0.529 | 1.16 | 0.408 | 0.584 | 0.715 (inactive)
CO[C@@H](C1CCCCC1)[C@@H](C)[C@H](OCc1cccc(Br)c1)[C@@H](C)CO | -0.0658 | -0.188 (inactive) | -0.207 | -0.209 | -0.17 | -0.111 | -0.0972 | -0.0221 | 0.908 | -0.153 | -0.833 | -0.0434 | -0.299 | -0.106 | 0.265 | 0.286 | -0.72 | 0.407 | -0.181 | 0.158 (inactive)
C[C@@H]1CC[C@H]2C(=O)O[C@@H](COc3ccc(C(C)(C)C)cc3)CN2[C@H]1c1ccc(Br)cc1 | 0.425 | 0.289 (inactive) | -0.0663 | -0.164 | -0.0795 | 1.39 | 0.21 | 0.292 | 0.329 | 0.721 | -0.0988 | -0.153 | -0.171 | 0.407 | 0.0252 | 0.0914 | 0.784 | 0.135 | 0.0196 | 0.104 (inactive)
O=C1C=C[C@@H](O)[C@@H]2[C@@H]3C(=O)N(Cc4ccc5c(c4)OCO5)C(=O)[C@@H]3CC[C@@H]12 | 0.147 | -0.88 (inactive) | 0.123 | -0.0567 | -0.137 | 0.163 | 0.129 | 0.627 | 0.761 | 0.748 | 0.314 | 0.867 | 0.185 | 0.546 | 0.382 | 0.569 | -0.635 | 0.585 | 0.0599 | -0.276 (inactive)
CCC1=NOC(CCC2CC(OC(=O)NCc3cccc4c3OCO4)CC3(CCCC(COC(=O)NCCc4ccc(Cl)cc4)O3)O2)C1 (stereo not given) | 0.585 | -0.0197 (inactive) | -0.0647 | -0.0651 | 0.228 | 0.599 | -0.29 | 0.712 | -0.0546 | 0.0985 | 0.696 | 0.459 | -0.123 | 0.663 | 0.0801 | 1.24 | -0.415 | 0.497 | -0.191 | 0.74 (inactive)
COC(=O)CC=C[C@@H](C)[C@@H](C=NOC[C@@H](C)[C@H](OCc1ccccc1)C(C)C)OC | -0.469 | -0.235 (inactive) | -0.0647 | -0.124 | -0.12 | 0.266 | -0.61 | 0.447 | 0.386 | 0.102 | 1.86 | -0.0858 | 0.0285 | -0.211 | 0.088 | 0.323 | -1.01 | 0.419 | -0.307 | -0.698 (inactive)
